AHR activator = human AHR activation | P35869 | AHR-responsive luciferase reporter cells, luminescence | activation, % at 5 µM | 320,000 compounds, 2.5% hits | AID 2796; in the data active = activation above about 47%;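 also: 0% = vehicle wells and 100% = reference agonist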
Target sequence (P35869 whole entry, looked up): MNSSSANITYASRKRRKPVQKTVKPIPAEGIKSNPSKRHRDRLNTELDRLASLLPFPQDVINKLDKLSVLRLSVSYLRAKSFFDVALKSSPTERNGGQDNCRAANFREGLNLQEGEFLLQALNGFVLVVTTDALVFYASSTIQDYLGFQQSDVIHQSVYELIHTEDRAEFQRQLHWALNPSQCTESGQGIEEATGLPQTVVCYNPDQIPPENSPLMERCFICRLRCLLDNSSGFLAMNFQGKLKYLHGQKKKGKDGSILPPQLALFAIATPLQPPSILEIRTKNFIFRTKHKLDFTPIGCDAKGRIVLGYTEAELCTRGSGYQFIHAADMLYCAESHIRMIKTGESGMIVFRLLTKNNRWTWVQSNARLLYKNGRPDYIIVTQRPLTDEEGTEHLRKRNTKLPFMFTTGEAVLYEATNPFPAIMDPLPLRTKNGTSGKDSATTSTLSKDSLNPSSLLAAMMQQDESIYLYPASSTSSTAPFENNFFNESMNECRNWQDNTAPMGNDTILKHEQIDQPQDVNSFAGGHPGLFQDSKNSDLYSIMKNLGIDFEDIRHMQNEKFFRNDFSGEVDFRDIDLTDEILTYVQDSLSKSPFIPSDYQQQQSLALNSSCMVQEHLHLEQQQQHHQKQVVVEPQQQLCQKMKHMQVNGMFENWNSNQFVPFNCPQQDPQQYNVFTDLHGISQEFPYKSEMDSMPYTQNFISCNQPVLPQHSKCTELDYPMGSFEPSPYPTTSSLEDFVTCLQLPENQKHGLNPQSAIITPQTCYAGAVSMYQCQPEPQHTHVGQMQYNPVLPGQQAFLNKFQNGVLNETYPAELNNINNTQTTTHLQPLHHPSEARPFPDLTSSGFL
HSF1 inh = HSF1 inhibition | NIH3T3-HGL HSE-luciferase, MG132-induced, luminescence 8 h; stronger effect = lower value | activity change, negative = inhibition, % at 7.5 µM (by protocol) | 300,000 compounds, 0.77% hits | AID 2098;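 active = more than half of replicate wells show activity change below -50%, luminescence cut by over half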;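 also: luciferase reports HSF-1 transcriptional activity via heat shock element; 0% = median of DMSO wells and -100% = zero luminescence signal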
FXN GAA850 act = activators of GAA850 frataxin (FXN) promoter. activation, % at 6 µM. HEK293 lucGAA850 FXN promoter luciferase reporter, 24 h; percent of 10 µM SAHA response. 360,000 compounds, 0.56% hits. AID 540364;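 active = activation above the average of all compounds screened plus 3 SD, cutoff fixed separately per campaign, cut at about 7.5% in these data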;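 also: 0% = DMSO wells and 100% = 10 µM SAHA wells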
HSF-1 act = increases HSF-1 driven luciferase reporter signal | NIH3T3-HGL HSF-1 luciferase reporter, MG132, 8 h; 100% = twice DMSO control signal | activation, % at 9 µM | 300,000 compounds, 1.7% hits | AID 504408;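 active = mean replicate activation of at least 50% with a set share of replicates each reaching 50%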;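 also: 0% = median of the neutral control wells and 100% = twice that signal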
An asterisk follows results filed as active. Most compounds without a hit are left out; they make up all but 4.6% or so of the library.

`Cn1cc(Br)c(C(=O)Nc2sc3c(c2C(N)=O)CCCC3)n1` gave AHR activator 2, HSF1 inh 24, FXN GAA850 act 5 and HSF-1 act 24.
`Cc1cccc(-c2nc(Nc3cccc(O)c3)c3ccccc3n2)c1` gave AHR activator 68*, HSF1 inh 2, FXN GAA850 act 0 and HSF-1 act -5.
Screening O=C(N/N=C/c1ccc(OC(F)F)cc1)c1ccc(Br)cc1 returned AHR activator 10, HSF1 inh -3, FXN GAA850 act -3 and HSF-1 act 1.
`O=C(Nc1cccnc1)C1CCN(S(=O)(=O)c2cccc3nonc23)CC1` gave AHR activator 5, HSF1 inh -10, FXN GAA850 act 2 and HSF-1 act -5.
For O=C(CSc1ncnc2c1cnn2Cc1ccccc1)Nc1ccc2c(c1)OCCO2 the results were AHR activator 2, HSF1 inh -4, FXN GAA850 act -4 and HSF-1 act 11.
Screening COc1ccc(C)cc1Nc1n[n+](-c2ccccc2)c(-c2ccc(C(=O)O)cc2)s1 returned AHR activator 48*, HSF1 inh -1, FXN GAA850 act 0 and HSF-1 act -12.
For CCc1nc2sc(C(C)=O)c(N)c2c2c1CCCC2 the results were AHR activator 9, HSF1 inh -7, FXN GAA850 act -1 and HSF-1 act -21.
Screening Cc1nn(Cc2ccccc2)c(C)c1NC(=O)CSc1nc(-c2ccccc2)nc2c1cnn2-c1ccccc1 returned HSF1 inh -3, FXN GAA850 act 1 and HSF-1 act -7.
Cc1cc(Oc2nc3ccccn3c(=O)c2/C=C(\C#N)C(=O)NC2CCS(=O)(=O)C2)ccc1Cl (configuration not stated) was read as AHR activator 3, HSF1 inh 42, FXN GAA850 act 0 and HSF-1 act 60*.
For Cc1nc2ccccc2c(=O)n1/N=C/c1ccc(OC(F)F)cc1 the results were AHR activator 0, HSF1 inh -3, FXN GAA850 act 4 and HSF-1 act 4.
For O=c1oc2ccccc2cc1-c1nc2c(s1)CCCC2 the results were AHR activator 95*, HSF1 inh -14, FXN GAA850 act 0 and HSF-1 act -14.
CC(C)c1ccc(CNc2ccc([N+](=O)[O-])cn2)cc1 was read as AHR activator 3, HSF1 inh 58, FXN GAA850 act 4 and HSF-1 act 71*.
`O=C(Nc1ccc(Br)cc1)c1ccccc1Br` gave AHR activator 5, HSF1 inh 33, FXN GAA850 act 3 and HSF-1 act 53*.
Screening COc1cc(/C=C2\SC(N)=NC2=O)cc(Br)c1O returned AHR activator 4, HSF1 inh 2, FXN GAA850 act 1 and HSF-1 act -5.
`Cc1nc(N)sc1N=Nc1ccc(Br)cc1` gave AHR activator 146*, HSF1 inh 3, FXN GAA850 act 6 and HSF-1 act 11.
Cc1ccc2nc(SC(C(=O)Nc3ccc(F)cc3)c3ccccc3)[nH]c2c1 (configuration not stated) was read as AHR activator 79*, HSF1 inh 1, FXN GAA850 act -7 and HSF-1 act 47.
Screening Clc1ccc(Nc2ncnc3ccc(Br)cc23)cc1 returned AHR activator 67*, HSF1 inh -21, FXN GAA850 act -8 and HSF-1 act -21.
Screening Cc1ccc(C)c(NC(=O)COC(=O)c2nc(Cl)ccc2Cl)c1 returned AHR activator 11 and FXN GAA850 act -1.
For Nc1nnc(SCc2ccc(F)cc2Cl)s1 the results were AHR activator 0, HSF1 inh 14, FXN GAA850 act 0 and HSF-1 act 13.
`Cc1ccn2cc(-c3cccc(NC(=O)C(C)C)c3)nc2c1` gave AHR activator 6, HSF1 inh 22, FXN GAA850 act 4 and HSF-1 act 43.
`COc1ccc(C(=O)Nc2ccccc2[N+](=O)[O-])cc1S(=O)(=O)N1CCOCC1` gave HSF1 inh 76, FXN GAA850 act -1 and HSF-1 act 131*.
Screening C=CCO/N=C/C1C(=O)CC(C)(C)CC1=O returned AHR activator -4, HSF1 inh -8, FXN GAA850 act 0 and HSF-1 act 6.
Screening CCc1ccccc1NC(=O)CCS(=O)(=O)c1ccc(OC)cc1 returned AHR activator 1, HSF1 inh -79*, FXN GAA850 act 0 and HSF-1 act -84.
`CCn1c(CNc2ccc(Cl)cc2)nnc1SCc1ccccc1` gave AHR activator 1, HSF1 inh 7, FXN GAA850 act -1 and HSF-1 act -4.
Screening CC(C)CCn1cnc2c1c(=O)[nH]c(=O)n2Cc1ccccc1 returned AHR activator 3, HSF1 inh 2, FXN GAA850 act 3 and HSF-1 act -4.
Cc1ccc(NC(=O)c2cc(-c3ccc(C)o3)nc3ccccc23)cc1 was read as AHR activator 57*, HSF1 inh -7, FXN GAA850 act 7 and HSF-1 act 0.

Source: PubChem BioAssay
